{"source": "paper PMC3795721", "about": "“Screening for Protein-DNA Interactions by Automatable DNA-Protein Interaction ELISA”"}
{"molecular_target": "AT4G31550 (Arabidopsis thaliana, UniProt Q9SV15 228-325)", "sequence (Q9SV15 228-325)": "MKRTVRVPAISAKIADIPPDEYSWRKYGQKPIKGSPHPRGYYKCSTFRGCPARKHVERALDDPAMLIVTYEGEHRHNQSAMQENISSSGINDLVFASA", "assay": "DPI-ELISA; DPI-ELISA, streptavidin 384-well plate, 1-2 pmol biotinylated dsDNA per well, crude native E. coli extract, anti-His detection; buffer as in Brand et al. [46],; high values mean tight binding", "settings": "tags: C-terminal His (pET-DEST42); label: 5' biotin on forward strand; dsDNA, one strand shown", "units": {"binding signal": "absorbance"}}
{"sequence": "AAAAAATCCCCCCGTTTCACTCTTGCAAAA", "binding signal": "0.66 ± 0.141"}
{"sequence": "AAAAAAGATGATTAGTAATTGCGGAAAAAA", "binding signal": "0.75 ± 0.0849"}
{"sequence": "AAAAAAGTCTAAGGACTTATAGCTGTAAAA", "binding signal": "1.65 ± 0.608"}
{"sequence": "AAAAAAACTCACGGCGTCACTATGGTAAAA", "binding signal": "0.585 ± 0.12"}
{"sequence": "AAAAAATCAACCATTATGGTATTACTAAAA", "binding signal": "0.79 ± 0.212"}
{"sequence": "AAAAAATCCGTTCCCATTTGTCCGTCAAAA", "binding signal": "0.58 ± 0.0849"}
{"sequence": "AAAAAATTAGTCCTGATTCAATCTTCAAAA", "binding signal": "0.755 ± 0.106"}
{"sequence": "AAAAAATGTTGTTGCTGTTGGTCCTAAAAA", "binding signal": "0.695 ± 0.0778"}
{"sequence": "AAAAAACGTTGAACCTGGGCCTCAACAAAA", "binding signal": "1.39 ± 0.191"}
{"sequence": "AAAAAACTGTGTCCCCGTCCCATCTCAAAA", "binding signal": "0.525 ± 0.12"}
{"sequence": "AAAAAATAATATCGATACTCATGCCCAAAA", "binding signal": "0.685 ± 0.134"}
{"sequence": "AAAAAATTGCATTCCACCCTTAGGTTAAAA", "binding signal": "0.495 ± 0.106"}
{"sequence": "AAAAAATATATTTTCAGCTTTAATCTAAAA", "binding signal": "0.685 ± 0.106"}
{"sequence": "AAAAAACTCGCGCTTGCATCTGTGCGAAAA", "binding signal": "0.555 ± 0.0636"}
{"sequence": "AAAAAATCATCTCTATGTTATTGTTGAAAA", "binding signal": "0.58 ± 0.113"}
{"sequence": "AAAAAATATGTAGCTGCCGTTACGCTAAAA", "binding signal": "0.54 ± 0.212"}
{"sequence": "AAAAAACTTCCCTCCTTGTCCTCCCCAAAA", "binding signal": "0.66 ± 0.113"}
{"sequence": "AAAAAAGTTTCTGCTTTCCCTTTCGTAAAA", "binding signal": "0.665 ± 0.205"}
{"sequence": "AAAAAAAGTAGTTACTGCGAAAGTCTAAAA", "binding signal": "0.675 ± 0.0778"}
{"sequence": "AAAAAATGTGGTTACGGCCTCGATGAAAAA", "binding signal": "0.565 ± 0.106"}
{"sequence": "AAAAAAGTTATTATACCTGATCTCGCAAAA", "binding signal": "1 ± 0.778"}
{"sequence": "AAAAAAGCTCATGGCCCTGAGGATCTAAAA", "binding signal": "0.73 ± 0.113"}
{"sequence": "AAAAAAGGCCGTTGGACCTCGGTCTAAAAA", "binding signal": "0.66 ± 0.0707"}
{"sequence": "AAAAAATCTATTCCATTTCGCCTTCTAAAA", "binding signal": "0.68 ± 0.141"}
{"sequence": "AAAAAATTTATACTTGATCCTGGCTTAAAA", "binding signal": "0.575 ± 0.0636"}
{"sequence": "AAAAAATAAACGTGTTCATACTTAGTAAAA", "binding signal": "0.61 ± 0.0707"}
{"sequence": "AAAAAAAATCTTAGCTCTATCTCATCAAAA", "binding signal": "0.68 ± 0.113"}
{"sequence": "AAAAAAGTACGGATGCCCGCGCGTATAAAA", "binding signal": "0.735 ± 0.205"}
{"sequence": "AAAAAATGGAAGGAGAGGGATGAAATAAAA", "binding signal": "0.57 ± 0.156"}
{"sequence": "AAAAAACCAGTCTACACCGCTGTAGGAAAA", "binding signal": "0.705 ± 0.0919"}
{"sequence": "AAAAAATGGAAAGACCTATACCGGTCAAAA", "binding signal": "1.09 ± 0.17"}
{"sequence": "AAAAAATGTCCATCTTGCGTCTGTATAAAA", "binding signal": "0.79 ± 0.212"}
{"sequence": "AAAAAACCAACTCTCTTTCGGACTATAAAA", "binding signal": "0.67 ± 0.156"}
{"sequence": "AAAAAAGGTAGTCACATTACGAGGGTAAAA", "binding signal": "0.555 ± 0.0354"}
{"sequence": "AAAAAATGTTTTTTAGAGGTGTGCAAAAAA", "binding signal": "0.57 ± 0.0849"}
{"sequence": "AAAAAACTACGTATATTCAGGCCCTAAAAA", "binding signal": "0.68 ± 0.113"}
{"sequence": "AAAAAACCTACGATGGTTCTGATCTTAAAA", "binding signal": "0.655 ± 0.12"}
{"sequence": "AAAAAATCACAATACCTTCTCGTCATAAAA", "binding signal": "0.58 ± 0.113"}
